# Bioassay records (PubChem BioAssay)
# Sm TGR inh: S. mansoni TGR enzyme inhibition | Q962Y6 | purified TGR, DTNB reduction, TNB absorbance 405 nm | Potency, µM (top dose mostly 114 µM), hits mostly inhibitors | 360,000 compounds, 3% hits | AID 485364; further: nearly all actives have a fitted effect of over 60% in size
#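 First, TGR (20 nM dispensed) and NADPH were mixed with compound. Second, a 15 min room-temperature incubation followed. Third, further NADPH and then DTNB were added to start the reaction. Finally, TNB absorbance was monitored kinetically.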
# Cycloheximide cs: counter-screen hit for Shiga toxin inhibitors, cycloheximide; cell reporter, cycloheximide protein synthesis inhibition counterscreen; max response, %; 300,000 compounds, 12% hits; AID 2314; in the data active means max response mostly above about 13%, no sharp cut-off; inactive means mostly below about 14%; further: read at 38.3 µM for the half of the compounds with a filed dose
# LmPK inhibitor: blocks Leishmania mexicana pyruvate kinase activity | purified LmPK, Kinase-Glo ATP luminescence, 1 h | Potency, µM (doses to about 57.5 µM), most hits filed as inhibitors | 290,000 compounds, 0.37% hits
# Target sequence (Q27686 whole entry, looked up): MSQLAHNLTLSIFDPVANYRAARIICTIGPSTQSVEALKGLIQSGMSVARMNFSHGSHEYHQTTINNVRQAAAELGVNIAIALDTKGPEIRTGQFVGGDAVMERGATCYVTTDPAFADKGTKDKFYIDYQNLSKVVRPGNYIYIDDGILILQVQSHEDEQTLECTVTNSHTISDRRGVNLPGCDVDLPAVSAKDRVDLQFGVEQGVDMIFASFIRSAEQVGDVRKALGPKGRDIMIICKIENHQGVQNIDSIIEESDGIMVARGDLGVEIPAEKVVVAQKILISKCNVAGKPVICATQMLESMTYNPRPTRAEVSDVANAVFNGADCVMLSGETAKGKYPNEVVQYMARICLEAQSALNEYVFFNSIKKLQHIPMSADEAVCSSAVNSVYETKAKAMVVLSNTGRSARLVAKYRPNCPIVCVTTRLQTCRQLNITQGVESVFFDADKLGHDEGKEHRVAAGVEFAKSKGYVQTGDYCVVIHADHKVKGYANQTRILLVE
#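 qHTS format; LmPK 0.1 nM; substrates PEP 0.5 mM and ADP 0.1 mM. One-hour room-temperature incubation, then coupled luciferase luminescence; 0.5 nM enzyme wells mark activation.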
# Tb PYK inh: T. brucei pyruvate kinase inhibition | Q57TT1 | TbPYK enzyme, Kinase-Glo Plus ATP luminescence, 45 min | Potency, µM (titrated, usually from 76.8 µM), most hits filed as inhibitors | 410,000 compounds, 0.12% hits | AID 624173; further: nearly all actives have a fitted effect of over 50% in size
#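 TbPYK + substrate in 50 mM TEA pH 7.2, 100 mM KCl, 10 mM MgCl2, 0.05% BSA, 0.01% Tween-20; cpd pinned; ADP 130 uM final; 45 min RT; Kinase-Glo Plus 10 min; luminescence endpoint.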
# FBPA Giardia inh: inhibitors of Giardia lamblia fructose-1,6-bisphosphate aldolase; A8B2U2; 290,000 compounds, 0.71% hits; Potency, µM (highest dose often 59.6 µM), actives largely listed as inhibitors; purified Giardia FBPA; further: nearly all actives have a fitted effect of over 55% in size
#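 40 nM FBPA preincubated 10 min at RT with compound (up to 57.5 uM final), then substrate plus GAPDH/TPI/NAD/arsenate coupling and diaphorase/resazurin added. Fluorescence read after 20 min at RT, 525/598 nm.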
# Shiga toxin inh: blocks Shiga toxin action in Vero cells; Vero cells, Shiga toxin protein synthesis inhibition reporter; inhibition, % at 38.7 µM; 290,000 compounds, 9.2% hits; AID 2315; in the data active means inhibition mostly above about 28%, no sharp cut-off; inactive means mostly below about 43%
# Hits are given with their value; i = inactive; ? = inconclusive; nt = not tested or not shown; + = active, no number; [ ] = dose if it differs, or a comment. This is one part of a sample in which hits are shown more often than they occur. Unless noted, the call rests on the fitted dose curve; in most records, active means well fitted curve in the direction sought with a large enough effect; inconclusive means small, poorly fitted or top-dose-only effect, or another doubt; inactive means no such curve, though single readings can be large; an effect the other way counts as inactive or inconclusive.
SMILES,Sm TGR inh,Cycloheximide cs,LmPK inhibitor,Tb PYK inh,FBPA Giardia inh,Shiga toxin inh
CCOC(=O)N1C/C(=C\c2ccccc2)C(=O)/C(=C/c2ccccc2)C1,i,41,i,i,i,24
NC(=S)Cc1nc(-c2ccc(Cl)cc2)cs1,i,i,i,i,i,80
O=C(Cn1nnc(-c2cccs2)n1)NCc1ccco1,i,12,i,i,i,51
COc1ccc(/C=N/NC(=O)c2cccs2)c2ccccc12,nt,nt,nt,i,nt,nt
CCCCOc1ccc(C(=O)NCc2ccccn2)cc1,i,20.9,i,i,i,i
CCOc1ccc(NC(=O)C2CCCN(S(=O)(=O)c3cccc4nonc34)C2)cc1 (configuration not stated),i,nt,nt,i,nt,nt
Cc1ccc2nc(NCc3ccccc3)c(C=O)c(=O)n2c1,i,i,i,i,i,i
COc1cccc(CNC(=O)c2cnc(N3CCCC3)nc2C)c1,i,nt,nt,i,nt,nt
COc1ccccc1N1CCN(C(=O)c2oc3c(c2C)C(=O)CC(C)(C)C3)CC1,i,i,i,i,nt,i
CC(=O)c1ccc(Nc2c3ccccc3cc3occc23)cc1,nt,i,nt,nt,i,i
O=C(c1cccc(Cl)c1)N1CCN(C2CCCCC2)CC1,i,i,i,i,i,i
Cn1c(C(C#N)C(=O)c2sc3ccccc3c2Cl)nc2ccccc21 (configuration not stated),i,i,i,i,i,i
Cc1cccc(N2CCN(c3ccc4cc(S(=O)(=O)N5CCC(C)CC5)ccc4n3)CC2)c1C,i,nt,nt,i,nt,nt
COc1cccc(N2CCN(C(=O)c3cc4c(s3)CCCCC4)CC2)c1,i,nt,nt,i,nt,nt
COc1ccc(NC(=O)c2ccc(-c3ccc([N+](=O)[O-])cc3)o2)cc1OC,i,i,i,i,i,i
S=C(NC1CCCCC1)N1CCc2ccccc2C1,i,38,i,i,i,+
Nc1ccccc1C(=O)Nc1nccs1,nt,44.7,i,i,i,61.7
CC(=O)c1ccc(NC(=O)C2CCCC2)cc1,i,9.4,i,i,i,i
Cc1ccc(-c2nnc(SCC(N)=O)n2C)cc1,i,i,i,i,i,i
NC1=NC(=O)/C(=C/c2cn(Cc3ccccc3)c3ccccc23)S1,i,24,i,?,i,62
COc1cccc(C(=O)Oc2ccc3ccc(O)cc3c2)c1,i,39,i,i,i,nt
CCCc1nn2c(=O)cc(COC(=O)c3cccc(NC(=O)c4ccc(OCC)cc4)c3)nc2s1,i,nt,nt,i,nt,nt
CC(Sc1nnc(-c2ccncc2)n1C)C(=O)Nc1nccs1 (configuration not stated),i,i,i,i,i,i
CCc1ccc(-c2nc(CS(=O)CC(=O)NCCN3CCCCCC3)c(C)o2)cc1 (configuration not stated),?,27,i,i,i,i
CCCc1cc(SCC(=O)Nc2c(C)n(C)n(-c3ccccc3)c2=O)n2c(nc3ccccc32)c1C#N,1.78µM,i,i,i,?,i
SMILES,Sm TGR inh,Cycloheximide cs,LmPK inhibitor,Tb PYK inh,FBPA Giardia inh,Shiga toxin inh
O=S(=O)(c1ccc(F)cc1)N1CCN(c2nc(-c3cccs3)nc3cc(Cl)ccc23)CC1,nt,i,nt,nt,nt,i
Cc1ccc(/C=N/N2CCN(c3ccccc3)CC2)cc1,i,19,i,i,i,i
CC1=C(C(=O)Nc2ccc(Cl)cc2)C(c2cccs2)n2nc(SCc3cccc(C)c3)nc2N1 (configuration not stated),i,nt,nt,i,nt,nt
Cc1ccccc1S(=O)(=O)NC(=O)C1(C)CCN1C(=O)Cc1cc(F)ccc1F (configuration not stated),nt,nt,nt,i,nt,nt
CCOC(=O)C1=C(C)N(c2ccc(OC)cc2)C(=O)/C1=C\c1cccs1,i,i,i,i,i,i
Nc1c(Cl)cc2c(c1Br)Cc1ccccc1-2,nt,nt,nt,i,nt,nt
Cc1cccc(-n2nnc(C(=O)NCc3ccco3)c2N)c1,i,21,i,i,i,38
CC(CCc1ccccc1)NC(=O)C(=O)Nc1ccccc1 (configuration not stated),i,55.6,i,i,i,99.8
COc1ccc(CCNC(=O)c2ccccc2C(=O)NCCc2ccc(OC)cc2)cc1,nt,nt,nt,i,nt,nt
COc1ccccc1OCCCC(=O)Nc1ccc(N2CCOCC2)cc1,i,13.3,i,i,i,i
O=C(O)c1cc(Cl)c2c(c1)[C@@H]1C=CC[C@@H]1[C@H](c1ccc(S(=O)(=O)N3CCOCC3)cc1)N2,14µM,i,i,?,i,i
CN(C)c1cccc(C(=O)Nc2ccc(N3CCOCC3)cc2)c1,i,23.2,i,i,i,i
COc1ccc(NC(=O)CSc2nc3c(cc2C#N)CN(C)CC3)cc1,79.4µM,i,i,i,i,i
Cc1ccc(Nc2ccc(N3CCN(C(=O)c4cccc([N+](=O)[O-])c4)CC3)nn2)cc1,i,nt,nt,i,nt,nt
Cc1ccc(/C=C/C(=O)NCc2ccccn2)o1,18µM,i,i,?,i,i
Cc1ccc(-c2cc(C(=O)N3CCN(c4ccccc4)CC3)c3ccccc3n2)cc1C,i,nt,nt,i,nt,nt
Cc1[nH]c2ccccc2c1/C=N\NC(=O)c1ccccc1Cl,nt,nt,nt,i,nt,nt
CC(=O)c1ccc(NC(=O)CSc2nnc(-c3ccco3)c(-c3ccco3)n2)cc1,2.8µM,i,i,?,?,i
O=C(C1CC(c2ccc(Cl)c(Cl)c2)=NO1)N1CCC2(CC1)OCCO2 (configuration not stated),i,28,i,i,i,117
O=C(CN1CCCN(Cc2cccc(F)c2)S1(=O)=O)Nc1ccc2c(c1)OCCO2,i,nt,nt,i,nt,nt
CCOC(=O)c1cnc2cc(C(F)(F)F)ccc2c1Nc1ccc(F)cc1F,i,nt,nt,i,nt,nt
O=C(Nc1ccc2oc(-c3ccccc3F)nc2c1)c1ccccc1Cl,i,nt,nt,i,nt,nt
CCOC(=O)N1CCN(C(=O)CSc2nnc(-c3ccc(Cl)s3)o2)CC1,i,i,i,nt,i,i
Cc1ccsc1S(=O)(=O)N1CCCC(CCC(=O)NCc2ccccc2F)C1 (configuration not stated),i,i,i,i,i,i
O=C(/C=C/c1cccc(Cl)c1)Nc1ccncc1,i,38,i,i,i,53
SMILES,Sm TGR inh,Cycloheximide cs,LmPK inhibitor,Tb PYK inh,FBPA Giardia inh,Shiga toxin inh
CCN1CCN(c2nc3c(c(=O)[nH]2)CCCC3)CC1,i,i,i,i,i,i
O=C(Nc1nnc(S(=O)(=O)N2CCOCC2)s1)c1ccccc1F,i,17,i,i,nt,i
O=C(NC(=S)Nc1ccc(N2CCOCC2)cc1)c1cccc(Cl)c1Cl,i,i,i,i,i,i
Cc1ccc(C(=O)Cn2cnc3ccccc3c2=O)cc1,i,30,i,i,i,76
CCOc1ccc(CCNC(=O)c2cc(Nc3ccc(C)cc3C)nc3ccccc23)cc1OCC,i,nt,nt,i,nt,nt
O=C(Cn1nc(C(=O)O)c2ccccc2c1=O)Nc1ccc2c(c1)C(=O)c1ccccc1C2=O,i,24,i,nt,i,i
CCOC(=O)N1CCN(Cc2nc(CC3CC3)no2)CC1,i,27,i,i,i,34
